Hits are enriched below; roughly 7.1% of the tested compounds scored in any of these assays.
SW480 rereplic – A quantitative high throughput screen for small molecules that induce DNA re-replication in SW480 colon adenocarcinoma cells; SW480 DNA re-replication, Hoechst DNA content imaging, 48 h; Potency, µM (titrated, usually from 46.1 µM), without a hit: top-dose re-replication activation, usual class: activators; actives 1.8% (n = 340,000); further: potency means the concentration at half of the fitted maximal effect; % of control where 0% means no effect; nearly all actives have a fitted effect of over 55% in size
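Per well, 250 cells were exposed to pinned compound for 48 hr. Nuclear DNA was visualised with Hoechst (40 min, 37 C) and total object intensity recorded by fluorescence scanning.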
IL1B secr inh – qHTS for Inhibitors of Inflammasome Signaling: IL-1-beta AlphaLISA Primary Screen; activity change, % at 57.5 µM; AID 743279, 2014; actives 4.7% (n = 360,000); THP-1 LPS/ATP IL-1B secretion, AlphaLISA, 16 h; hits give low values; in the data active means activity change below about -50%; inconclusive means mostly about -30% to -49%; further: on the % scale 0 is the no-effect control and ±100 the full control effect
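Secreted IL-1B measured by AlphaLISA bead assay after 16 h compound exposure of THP-1 cells; compounds (final up to 57.5 uM) added 1 h before LPS (250 ng/mL) and ATP (1.25 mM) stimulation; lower signal means less secretion.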
ATXN viability – Viability Counterscreen for Primary qHTS for Inhibitors of ATXN expression; Potency, µM (doses to about 56.7 µM), most hits filed as cytotoxic; S2 cells (HEK-293 line with an ATXN2-luciferase reporter) viability, CellTiter-Fluor protease fluorescence, 24 h; actives 0.49% (n = 400,000); further: potency means the concentration at half of the fitted maximal effect; nearly all actives have a fitted effect of over 40% in size
PINK1 expr mod – A Quantitative High throughput Screen to Identify Chemical Modulators of PINK1 Expression | PINK1 immunofluorescence, high-content cytometry, 24 h | Potency, µM (titrated, usually from 76.6 µM), without a hit: top-dose activation (PINK1 increase), most hits filed as activators | actives 0.2% (n = 410,000); active means well fitted activation curve with a large enough effect; inconclusive means small, poorly fitted or top-dose-only effect; cell line not stated here; further: potency means the concentration at half of the fitted maximal effect; % of control where 0% means no effect; nearly all actives have a fitted effect of over 65% in size
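Stable cell line treated 24 h with compounds at 5 concentrations (CCCP controls), then fixed and immunostained for PINK1 plus nuclear and cell stains; PINK1 immunofluorescence quantified by laser-scanning microplate cytometry.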
MCF10A rereplic – A quantitative high throughput screen for small molecules that induce DNA re-replication in MCF 10a normal breast cells; MCF 10A DNA re-replication, Hoechst nuclear intensity, 48 h; Potency, µM (top dose mostly 46.1 µM), for the others: top-dose activity, positive = re-replication, actives largely listed as activators; actives 2.9% (n = 350,000); AID 624296, 2012; further: potency means the concentration at half of the fitted maximal effect; % of control where 0% means no effect; nearly all actives have a fitted effect of over 50% in size
ATXN2 expr inh – Primary qHTS for Inhibitors of ATXN expression; HEK-293 ATXN2-luciferase reporter, luminescence, 24 h; Potency, µM (doses to about 57 µM), for the others: at the highest dose activity change, negative = inhibition, usual class: inhibitors; actives 0.72% (n = 360,000); AID 1745845, 2022; further: potency means the concentration at half of the fitted maximal effect; on the % scale 0 is the no-effect control and ±100 the full control effect; nearly all actives have a fitted effect of over 55% in size
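qHTS (up to 57 uM final) was run with 24 h compound exposure of reporter cells at 37 °C. Each well was multiplexed: SteadyGlo luminescence measured ATXN2-luciferase expression after a fluorogenic Gly-Phe-AFC viability readout (25 uM final).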
* = called active by the depositor; i = inactive; ? = inconclusive; · = not tested or not shown; [ ] = dose if it differs, or a comment. Unless noted, the call rests on the fitted dose curve; in most records, active means well fitted curve in the direction sought with a large enough effect; inconclusive means small, poorly fitted or top-dose-only effect, or another doubt; inactive means no such curve, though single readings can be large; an effect the other way counts as inactive or inconclusive.

SMILES	SW480 rereplic	IL1B secr inh	ATXN viability	PINK1 expr mod	MCF10A rereplic	ATXN2 expr inh
N=c1c(C(=O)NCC2CCCO2)cc2c(=O)n3ccccc3nc2n1Cc1ccccc1Cl (centres undefined)	21µM*	17	·	-2%	3.3µM*	?
CC1CCCN(S(=O)(=O)c2ccc(NC(=O)CN3C(=O)NC(C)(c4ccccc4)C3=O)cc2)C1 (centres undefined)	-3%	-52*	i	1%	0%	7%
N#Cc1c2c(c(Nc3ccccc3)n3c1nc1ccccc13)CCC2	3%[9.22 µM]	26	i	14%	16µM*	-2%
COC(=O)c1ccc(C(=O)Nc2ccc3nc(-c4ccncc4)[nH]c3c2)cc1	-3%	-24	i	-2%	8%	139%
Cc1ccc(C)c(Nc2c([N+](=O)[O-])c(=O)oc3ccccc23)c1	?	-58*	i	2%	?	-19%
CCOC(=O)c1c2c(n(Cc3ccccc3)c1C)C(=O)C(=O)c1ccccc1-2	4.1µM*	-100*	15µM*	-6%	3.3µM*	19µM*
CS(=O)(=O)c1sc(C#N)c2c1C(=O)CC(c1ccccc1)C2 (centres undefined)	23%	-113*	6.3µM*	-3%	?	5µM*
OCCN1CCN(CC/C=C2/c3ccccc3Sc3ccc(Cl)cc32)CC1	29%	?	?	-1%	4.6µM*	?
CC(C)CC(NC(=O)c1ccc(Cl)cc1)C(=O)OCC(=O)c1ccc2c(c1)NC(=O)CO2 (centres undefined)	?	-86*	22µM*	2%	?	25µM*
O=S(=O)(c1ccc2ccccc2c1)N1CCN(C(=S)Nc2ccc(F)c(Cl)c2)CC1	3%	-69*	?	3%	10%	?
COc1ccccc1NC(=O)Cn1c(=O)n(CCc2ccccc2)c(=O)c2c3c(sc21)CN(C(C)=O)CC3	·	·	i	3%	·	-23%
C/C(=C\C(=O)c1c(O)cc(C)oc1=O)N(C)C	-5%	-6	i	1%	-1%	-35%
Cc1cccn2c(=O)c(C(=O)NC(C)c3ccccc3)c(O)nc12 (centres undefined)	·	·	?	-2%	·	-19%
CCCCC(=O)Oc1c(S(=O)(=O)c2ccccc2)c(C)nn1C(C)(C)C	-1%	-77*	i	-3%	?	-26%
Cc1ccc2c(c1)nnn2C1CCN(C(=O)Nc2ccccc2C)CC1	-30%	-57*	?	0%	-2%	-34%
COc1ccc([C@H]2CC(=O)C=C(c3ccc4ncccc4c3)C2)cc1	?	9	i	0%	142%	2%
Cc1ccc(S(=O)(=O)c2nc(-c3ccco3)oc2SCc2ccccc2Cl)cc1	·	·	i	0%	·	-7%
Cc1ccc(/C=C2\SC(=S)N(CCCC(=O)N3CCOCC3)C2=O)cc1	?	-66*	?	5%	?	?
Cc1cc(/C=C2/NC(=O)NC2=O)c(C)n1-c1ccncc1	-12%	-17	i	-1%	0%	0%
O=C1CCC(C(=O)OCC(=O)c2ccccc2)N1 (centres undefined)	-4%	17	i	2%	-3%	-14%
Cc1cc(C(=O)Nc2ccc(Nc3ccccc3)cc2)ccc1[N+](=O)[O-]	18%	-65*	i	8%	?	2%
CCc1nc2ccc(C(=O)Nc3cccc(OC)c3)cn2c1N(CC)CCN(C)C	·	-17	i	0%	·	19%
CCOc1ccc(/C=C/C(=O)Oc2ccc(OC)cc2)cc1	15µM*	-12	i	0%	5%	-10%
COc1ccc(Cl)cc1NC(=O)[C@H]1O[C@@H]2OC(C)(C)O[C@@H]2[C@H]2OC(C)(C)O[C@H]21	·	·	i	0%	·	8%
O=C(CN1CCCN(Cc2ccccc2F)S1(=O)=O)Nc1ccc(F)c(Cl)c1	·	·	·	-1%	·	·
SMILES	SW480 rereplic	IL1B secr inh	ATXN viability	PINK1 expr mod	MCF10A rereplic	ATXN2 expr inh
CCC(=NC)C1=C(O)CC(c2ccccc2)CC1=O (centres undefined)	-6%	-1	i	1%	-1%	33%
CCOC(=O)C1(Cc2cccc(OC)c2)CCN(C/C=C/c2ccc(OC)cc2)CC1	?	-171*	?	5%	?	?
O=C(CSc1nc(=O)[nH]c2c1CCC2)NCc1ccc(Cl)cc1	·	·	·	1%	·	·
COc1ccc2sc(-c3ccccc3OC)c(-c3ccc(OCCN4CCOCC4)cc3)c2c1	8%	-9	i	-1%	-7%	-6%
CNC(=O)c1ccc(Nc2nc(-c3ccccc3)nc3ccccc23)cc1	-2%	-90*	i	-1%	?	3%
Cc1nc2sc(C(c3ccccc3)N3CCOCC3)c(O)n2n1 (centres undefined)	16µM*	9	i	-4%[38.3 µM]	4.6µM*	2%
O=C(Nc1nccs1)c1cccc(N2C(=O)c3cccc4c([N+](=O)[O-])ccc(c34)C2=O)c1	7.3µM*	-106*	?	4%	3.7µM*	?
O=C(Nc1cccc(Cl)c1)Nc1nc(-c2ccccc2)cs1	6%	21	?	5%	0.82µM*	-7%
CC1CC(C)CN(S(=O)(=O)c2ccc(NC(=O)CN3C(=O)NC(C)(c4ccccc4)C3=O)cc2)C1 (centres undefined)	-3%	1	i	-1%	4%	4%
CCCC[n+]1c(/C=C/c2ccc(N(C)C)cc2)sc2ccccc21	·	·	·	5µM*	·	·
COc1ccc(Cc2nnc(N/N=C/c3ccc(O)cc3)[nH]c2=O)cc1OC	?	-130*	?	0%	8.2µM*	1.6µM*
Cc1cccc(-n2c(=O)c3ccccc3n(Cc3ccc(F)cc3)c2=O)c1	·	·	i	0%	·	3%
CCCCCN(CCCOC)C(=O)C(CCC(=O)O)NC(=O)c1ccc(Cl)c(Cl)c1 (centres undefined)	·	·	i	·	·	6%
CCc1ccc(NC(=O)c2ccc3c(=O)n4nc(Nc5ccccc5C)sc4nc3c2)cc1	·	·	i	1%	·	-3%
Cc1cccc(/C=N/NC(=O)c2cc(Br)ccc2O)n1	-2%	-11	·	0%	-9%	-24%
Clc1ccc(OCCCNCc2ccccc2)c2ccccc12	-2%	?	i	-1%	1%	-21%
C#CCOCCOCCOCCNc1nc(N2CCN(C(=O)CCCCCCCCCCNC(=O)[C@H](CCC(=O)O)n3cc(CCCCCN)nn3)CC2)nc(N2CCN(C(=O)CCCCCCCCCCNC(=O)[C@@H]([C@H](C)O)n3cc(C)nn3)CC2)n1	1%	?	i	4%	33%	-5%
Cc1cc(Nc2cccc(Br)c2)n2c(nc3ccccc32)c1C#N	·	·	i	?	·	-5%

High-throughput results as filed in PubChem BioAssay.
